Measured values from PubChem BioAssay AID651640 (Broad Institute, 2012).
Hit rate of the full screen: of about 350,000 compounds, about 6,000 (1.7%) were called active. Roughly 5% stayed inconclusive and do not appear here. Many of the other results were omitted from the sample, so actives are more common in it than they were. Values without a mark were called inactive. Rule as the data show it: active = CPE inhibition above about 20% (passing the limit was not always enough); inconclusive = no clear call, values can overlap the other calls; tested in BHK-21 cells.

Assay: inhibitors of DENV2 cytopathic effect, primary screen, cell-based, plate reader, single concentration (AID 651640);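 also: 0% = median of neutral control wells and 100% = median of positive control wells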
Settings: DENV2-infected cells, cytopathic effect rescue, at 9.99 µM, hits give high values

Row | Compound | CPE inhibition
1 | C[C@@H]1CN([C@@H](C)CO)C(=O)c2cc(-c3cncnc3)cnc2O[C@@H]1CN(C)Cc1ccncc1 | 15%
2 | COc1ccc(NC(=O)N(C)C[C@H]2Oc3c(NC(=O)Nc4cccc5ccccc45)cccc3C(=O)N([C@@H](C)CO)C[C@H]2C)cc1 | 18.2%
3 | Cc1ccccc1OCCC(=O)OCC(=O)NCCc1ccc(S(N)(=O)=O)cc1 | 47.5% (active)
4 | O=C(CCC(=O)c1ccccc1)NCc1cccc(C(F)(F)F)c1 | -5.25%
5 | COC(=O)[C@]12C[C@H](CC(=O)NCCCCc3ccccc3)C(=O)N(Cc3ccc4c(c3)OCO4)C1=C[C@H](C(C)(C)C)O[C@@H]2C | 1.32%
6 | COc1ccc2cc(-c3[nH]ncc3CNCCn3nc(C)cc3C)ccc2c1 | 22.2% (active)
7 | C/C=C/c1ccc([C@@H]2[C@@H](CO)N(C(C)=O)[C@H]2CN(C)C(=O)CN(C)C)cc1 | 8.38%
8 | Cc1ccc(S(=O)(=O)N[C@H]2CC[C@H](CC(=O)NCc3ccccc3F)O[C@@H]2CO)cc1 | 23.7% (active)
9 | CNC[C@H]1Oc2cc(C#CC3CCCC3)ccc2S(=O)(=O)N([C@H](C)CO)C[C@@H]1C | 49.1% (active)
10 | COCC(=O)N1CCC2(CC1)CN(C(=O)Nc1ccccc1F)[C@@H](CO)c1c2c2ccc(OC)cc2n1C | -0.316%
11 | C[C@@H]1CCCCO[C@@H](CN(C)Cc2ccc(C(=O)O)cc2)[C@H](C)CN([C@H](C)CO)C(=O)c2cc(NC(=O)Nc3ccc(F)cc3)ccc2O1 | 4.69%
12 | CC(C)NC(=O)N1C[C@@H]2[C@H](c3ccccc31)[C@H](CO)N2C(=O)C1CCCC1 | -6.09%
13 | O=C(Nc1nccs1)[C@@H]1[C@@H](CO)[C@@H]2Cn3c(ccc(-c4cccnc4)c3=O)[C@@H]2N1CC1CC1 | -4.43%
14 | C[C@@H]1CCCCO[C@H](CN(C)C(=O)CCC(F)(F)F)[C@H](C)CN([C@H](C)CO)C(=O)c2cc(NC(=O)NC3CCCCC3)ccc2O1 | 0.687%
15 | Cn1cnc(CCNC(=O)C[C@H]2CC[C@H]3[C@@H](COC[C@H](O)CN3C(=O)C3CCCC3)O2)c1 | -0.992%
16 | O=C(CN1CCOCC1)N[C@@H]1CC[C@H](CCNS(=O)(=O)c2ccccc2F)O[C@H]1CO | 28.5% (active)
17 | CC(=O)N1CC2(C1)[C@H](c1ccccc1)[C@@H](CO)N2C(=O)Cc1ccccc1 | 4.56%
18 | COc1ccc(-c2ccc3c(c2)[C@H]2[C@H](CCN2C(=O)c2ccc4c(c2)OCO4)[C@@H](CO)N3)cc1 | -26.6%
19 | C[C@H](CO)N1C[C@H](C)[C@H](CN(C)S(C)(=O)=O)Oc2ccc(NC(=O)c3ccncc3)cc2CC1=O | -1.49%
20 | CCCNC(=O)c1cc2c(c(-c3cccc(-c4ccc(C#N)cc4)c3)n1)[C@@H](CCO)N(C(=O)CC)C2 | 4.99%
21 | CCCNC(=O)C[C@H]1C[C@@H]2c3cc(NC(=O)COC)ccc3O[C@@H]2[C@@H](CO)O1 | -2.37%
22 | CO[C@H]1CN(C)C(=O)c2cc(NS(C)(=O)=O)ccc2OC[C@H](C)N(C(=O)C2CCCC2)C[C@H]1C | -6.55%
23 | Cc1ccc(S(=O)(=O)N(C)C[C@H]2OCCCC[C@@H](C)Oc3ccc(NC(=O)NC4CCCCC4)cc3C(=O)N([C@H](C)CO)C[C@@H]2C)cc1 | 0.877%
24 | CN(C)CC(=O)N[C@@H]1CC[C@H](CC(=O)O)O[C@H]1CO | 8.44%

Row | Compound | CPE inhibition
25 | COCC(=O)Nc1ccc2c(c1)[C@@H]1C[C@@H](CC(=O)N3CCN(C)CC3)O[C@H](CO)[C@@H]1O2 | 2.6%
26 | Cc1ccc(CC2(C)C(=O)Nc3ccc(OC(F)(F)F)cc32)cc1 (configuration not stated) | 6.39%
27 | CCCNC(=O)C[C@H]1CC[C@H]2[C@@H](COC[C@H](O)CN2C(=O)Nc2c(C)noc2C)O1 | 40.9% (active)
28 | COc1ccc(C#Cc2cnc3c(c2)C(=O)N([C@@H](C)CO)C[C@H](C)[C@@H](CN(C)C(C)=O)O3)cc1 | 2.83%
29 | C[C@@H]1CCCCO[C@@H](CN(C)C(=O)Cc2ccccc2)[C@H](C)CN([C@H](C)CO)C(=O)c2cc(NC(=O)Cc3ccccc3)ccc2O1 | 13.3%
30 | C[C@H](CO)N1C[C@H](C)[C@H](CN(C)Cc2ccccc2)OCCCC[C@H](C)Oc2ccc(NC(=O)c3ccccc3)cc2C1=O | -7.82%
31 | C[C@@H]1CN([C@@H](C)CO)C(=O)c2cc(NC(=O)Nc3ccc(C(F)(F)F)cc3)ccc2O[C@@H](C)CCCCO[C@H]1CN(C)C(=O)c1ccccc1 | 25.6% (active)
32 | COc1ccc(S(=O)(=O)N2C[C@@H](O)COC[C@H]3O[C@@H](CC(=O)NCCN4CCCCC4)CC[C@@H]32)cc1 | 2.39%
33 | NC(=O)c1ccc(Nc2ccc3nonc3c2[N+](=O)[O-])cc1 | -0.407%
34 | O=c1cc(-c2ccccc2)[nH]c2cc(F)ccc12 | -7.41%
35 | O=C(C[C@H]1C[C@H]2c3cc(NC(=O)Cc4ccncc4)ccc3O[C@H]2[C@@H](CO)O1)NCc1cccc(F)c1 | -1.57%
36 | O=C(CSc1nc2ccccc2c(=O)n1-c1ccc(F)cc1)NC1CC1 | -10.2%
37 | N#C[C@@H]1[C@H](c2ccccc2-c2ccc(F)cc2)[C@@H](CO)N1c1ncc(-c2ccccc2)s1 | 0.494%
38 | COc1cccc(S(=O)(=O)N[C@H]2CC[C@H](CC(=O)NC3CCC3)O[C@H]2CO)c1 | -5.34%
39 | C[C@H](O)C#Cc1cnc2c(c1)C(=O)N([C@H](C)CO)C[C@H](C)[C@@H](CN(C)C(=O)Nc1ccc(F)cc1)O2 | 8.69%
40 | COCC(=O)N1[C@H](C(=O)N2CCN(C)CC2)[C@@H](CO)[C@@H]2Cn3c(ccc(C4=CCCC4)c3=O)[C@@H]21 | -7.88%
41 | O=C(C[C@@H]1CC[C@@H]2[C@H](COC[C@H](O)CN2C(=O)Cc2ccccc2)O1)NC1CCC1 | 34.4% (active)
42 | C[C@@H]1CN([C@H](C)CO)C(=O)Cc2cc(NC(=O)Nc3ccc(C(F)(F)F)cc3)ccc2O[C@H]1CN(C)Cc1ccc(-c2ccccc2)cc1 | -23%
43 | Cc1ccc(-c2cc(=O)c3ccc(F)cc3[nH]2)cc1 | 25% (active)
44 | COc1ccc2c3c(n(C)c2c1)[C@@H](CO)N(CC1CC1)CC31CCN(C(=O)c2cccc(F)c2)CC1 | -5.77%
45 | CC(=O)C1=C(C)N(Cc2ccccc2)C(=S)NC1c1cccc(Br)c1 (configuration not stated) | -5.19%
46 | C[C@@H]1CN([C@@H](C)CO)C(=O)c2cc(NC(=O)Nc3cccc4ccccc34)ccc2O[C@@H]1CN(C)Cc1ccc(-c2ccccc2)cc1 | 6.66%
47 | COCC(=O)N(C)C[C@H]1Oc2ncc(-c3ccc(C)cc3)cc2C(=O)N([C@@H](C)CO)C[C@@H]1C | 14.3%
48 | O=C(O)C[C@@H]1CC[C@H](NC(=O)CCN2CCCCC2)[C@H](CO)O1 | 20.1% (active)

Row | Compound | CPE inhibition
49 | C[C@@H]1CCCCO[C@H](CN(C)C(=O)Cc2ccccc2)[C@H](C)CN([C@@H](C)CO)C(=O)c2cc(NS(=O)(=O)c3ccc(F)cc3)ccc2O1 | -10.6%
50 | COC(=O)CN1C(=O)[C@H]2[C@@H](/C=C/c3ccccc3)N3C(=O)CN(CC4CC4)C(=O)[C@@]3(Cc3ccccc3)[C@H]2C1=O | 51% (active)
51 | Cc1ccc(S(=O)(=O)Nc2ccc3c(c2)C(=O)N([C@@H](C)CO)C[C@H](C)[C@@H](CN(C)Cc2ccc4c(c2)OCO4)O3)cc1 | 21.2% (active)
52 | C[C@H](CO)N1C[C@H](C)[C@H](CN(C)Cc2ccncc2)Oc2cc(-c3cncnc3)ccc2S1(=O)=O | -6.89%
53 | N#Cc1cccc(-c2ccc(C3[C@H]4CNC[C@@H]3N4Cc3cncnc3)cc2)c1 (some centres not stated) | -5.94%
54 | CNC(=O)C[C@@H]1CC[C@H]2[C@H](COc3ccc(NC(=O)C4CC4)cc3C(=O)N2C)O1 | -4.01%
55 | O=C(CN1CCOCC1)NC[C@@H]1N[C@@H](CO)[C@@H]1c1ccc(-c2ccccc2)cc1 | 29.8% (active)
56 | O=C(CN1CCc2cc3c(cc2C1)OCCCO3)Nc1ccccc1 | 28.1% (active)
57 | Cc1noc(C)c1NC(=O)Nc1ccc2c(c1)C(=O)N([C@H](C)CO)C[C@H](C)[C@H](CN(C)Cc1ccc(-c3ccccc3)cc1)O2 | 5.27%
58 | c1ccc(-c2ccc(C3[C@@H]4CN(Cc5cccnc5)C[C@H]3N4)cc2)cc1 (some centres not stated) | -24.3%
59 | CC(C)NC(=O)N(C)C[C@H]1Oc2ccc(N(C)C)cc2C(=O)N([C@@H](C)CO)C[C@H]1C | -2.75%
60 | Cc1ccc(S(=O)(=O)CCC(=O)OCC(=O)NCCc2ccc(S(N)(=O)=O)cc2)cc1 | 2.48%
61 | CO[C@@H]1CN(C)C(=O)c2cc(NC(=O)C3CC3)ccc2OC[C@@H](C)N(Cc2ccc(F)cc2)C[C@@H]1C | 3.49%
62 | O=C1NC[C@@H](c2ccccc2)OC(=O)[C@H](Cc2ccc(F)cc2)CC/C=C/C[C@H]1CC(=O)N(CCO)Cc1ccccc1 | -5.29%
63 | Cc1ccc(S(=O)(=O)Nc2ccc3c(c2)C(=O)N([C@H](C)CO)C[C@@H](C)[C@H](CN(C)S(=O)(=O)c2ccc(C)cc2)OCCCC[C@@H](C)O3)cc1 | 1.84%
64 | COc1ccccc1CNC(=O)C[C@H]1CC[C@@H]2[C@H](COC[C@H](O)CN2Cc2ccccc2)O1 | -0.546%
65 | O=C(NCC[C@H]1CC[C@@H](NC(=O)C2CC2)[C@H](CO)O1)c1ccc(F)cc1 | -2.58%
66 | COC(=O)[C@@H]1[C@@H](CO)[C@@H]2Cn3c(ccc(C4=CCCC4)c3=O)[C@@H]2N1Cc1cncnc1 | -0.488%
67 | N#C[C@H]1[C@@H](c2ccccc2C2=CCCC2)[C@H](CO)N1C(=O)c1cccc(F)c1 | 19.5%
68 | C[C@@H]1CN([C@@H](C)CO)C(=O)c2cc(NC(=O)Nc3ccc4c(c3)OCO4)ccc2O[C@@H](C)CCCCO[C@@H]1CN(C)C(=O)Nc1ccc2c(c1)OCO2 | 0.286%
69 | Cc1ccccc1S(=O)(=O)N1[C@H](C#N)[C@H](c2ccccc2)[C@H]1CO | 9.21%
70 | O=C(C[C@H]1C[C@@H]2c3cc(NC(=O)CC4CC4)ccc3O[C@@H]2[C@@H](CO)O1)NCc1cc(F)ccc1F | -1.05%
71 | O=C(NCc1ccncc1)c1cccc(NS(=O)(=O)c2ccc(F)c(F)c2)c1 | 41.4% (active)
72 | C[C@H]1CN([C@@H](C)CO)C(=O)c2cccc(NC(=O)Nc3ccccc3)c2O[C@H]1CN(C)C(=O)Nc1cccc2ccccc12 | 3.97%
